# From PubChem
# AmpC inh no det: inhibitors of E. coli AmpC beta-lactamase without detergent; Potency, µM (top dose mostly 28.7 µM), inactives show at the top dose activity change, negative = inhibition; 71,000 compounds, 1.8% hits; AmpC nitrocefin hydrolysis, absorbance 480 nm, no detergent; P00811; AID 585; also: % of control where 0% means no effect
# Target sequence (P00811 whole entry, looked up): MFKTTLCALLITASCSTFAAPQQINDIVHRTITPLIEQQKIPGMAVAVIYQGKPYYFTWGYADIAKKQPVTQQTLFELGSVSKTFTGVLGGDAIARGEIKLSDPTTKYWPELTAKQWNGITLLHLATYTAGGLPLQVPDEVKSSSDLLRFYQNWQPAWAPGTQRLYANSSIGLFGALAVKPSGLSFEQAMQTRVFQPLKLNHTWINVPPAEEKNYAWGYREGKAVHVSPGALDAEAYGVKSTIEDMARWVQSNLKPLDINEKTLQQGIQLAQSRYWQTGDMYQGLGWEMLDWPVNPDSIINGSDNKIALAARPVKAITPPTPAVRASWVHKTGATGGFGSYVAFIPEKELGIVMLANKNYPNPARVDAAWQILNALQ
#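 AmpC, 20 mM phosphate pH 7.0; 15 min cpd preinc, RT; start with nitrocefin (800 uM stock); A480 kinetic read, 20 s intervals, 4 min. No-enzyme wells = negative control.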
# SmPrx2 inh: Schistosoma mansoni Prx2 inhibition; 65,000 compounds, 0.07% hits; S. mansoni Prx2 activity coupled to TGR/GSH (TGR is thioredoxin glutathione reductase), NADPH fluorescence loss, qHTS; AID 448; Potency, µM
#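 Purified S. mansoni TGR and Prx2 in pH 7.4 phosphate buffer with EDTA and Tween-20 were preincubated with compounds for 15 min. Further NADPH/GSH was added, then a 2.5 mM H2O2 aliquot initiated turnover, followed kinetically by NADPH fluorescence.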
# LT uptake inh: anthrax lethal toxin internalization inhibition; Cells, anthrax lethal toxin internalization, FRET ratio (460/530); Potency, µM (series often up to 40 µM), for inactives: top-dose activity change, negative = inhibition, usual class: inhibitors; 70,000 compounds, 0.67% hits; AID 912; also: % is scaled to controls: 0 for no effect and ±100 for the full control effect; nearly all actives have a fitted effect of over 50% in size
# AmpC det inh: blocks E. coli AmpC beta-lactamase in presence of detergent. P00811. purified AmpC, nitrocefin hydrolysis with detergent. Potency, µM (titrated, usually from 28.7 µM), for inactives: top-dose activity change, negative = inhibition. 71,000 compounds, 0.09% hits. AID 584; active = well fitted curve in the direction sought with a large enough effect; inconclusive = small, poorly fitted or top-dose-only effect; also: % is scaled to controls: 0 for no effect and ±100 for the full control effect
#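 E. coli AmpC (5.3 nM) in 20 mM phosphate pH 7.0 with 0.01% Triton X-100, preincubated 15 min RT with compound; nitrocefin (2 uL of 800 uM stock) hydrolysis followed by 480 nm absorbance every 20 s over 4 min.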
# Numbers without * were called inactive; ? = inconclusive; · = not tested or not shown; [ ] = remark or other dose. Shown are actives, neighbours in structure and some others; about 2.4% of the full set was active somewhere. Unless noted, calls follow the shape of the full dose curve. Potency is read from the fitted curve at half-maximal effect.
SMILES,AmpC inh no det,SmPrx2 inh,LT uptake inh,AmpC det inh
COC(=O)c1ccccc1NC(=O)N1c2ccccc2CC1C (stereo unspecified),7.9%,>57,15.8µM*,-6.3%
CCN(CC)CC[n+]1ccc2c(C)c3[nH]c4ccccc4c3c(C)c2c1,-9.7%[5.75 µM],>57,3.98µM*,-2.0%[5.75 µM]
COc1ccccc1C[C@@H](Cc1nc2ccccc2[nH]1)c1nc2ccccc2[nH]1,-10.9%,>57,?,0.8%
CCCCN(C)C(=O)C(Cc1ccccc1)NS(=O)(=O)c1ccc2c(c1)CCC(=O)N2 (stereo unspecified),3.98µM*[single pt active],>57,9.2%,11.1%
O=C(COC(=O)c1ccc(Br)o1)Nc1nc2ccccc2s1,5.01µM*,·,0.4%,1.0%
O=C(NC1CCCCC1)NC1CCN(S(=O)(=O)c2ccc3c(c2)OCCO3)CC1,10µM*[single pt active],>57,?,12.9%
Cc1ccc(OCCCC(=O)Nc2ccc(S(=O)(=O)Nc3cc(C)on3)cc2)cc1,10µM*[single pt active],>57,3.9%,7.1%
O=C(CSc1nnnn1-c1ccccc1)Nc1nsc(-c2ccccc2)n1,-15.1%,>57,-23.5%,-1.8%
O=c1c(-c2cccs2)nc2cnc(N3CCOCC3)nc2n1CCc1ccccc1,-13.5%,>57,?,0.3%
Cc1ccccc1Cn1nc(C)c(NC(=O)c2noc3c2CCc2ccccc2-3)c1C,64.5%,?,?,12.5%
COc1ccc(NC(=O)N2c3ccccc3CC2C)cc1OC (stereo unspecified),18.6%,>57,4.4%,-6.1%
COc1ccc(C2CC(=O)N3CN(Cc4ccco4)CSC3=C2C#N)cc1 (stereo unspecified),-3.5%,>57,?,-2.8%
O=C(CSc1nc(-c2ccc(F)cc2)cs1)NC(=O)NCc1ccco1,3.16µM*,>57,-19.0%,-0.4%
CC1CC(C)CN(CCCNC(=O)Cn2ncc3c(=O)oc4ccccc4c32)C1 (stereo unspecified),3.16µM*[single pt active],>57,-5.6%,9.2%
O=C(NC1CCCCC1)N1CCC(n2c(=O)[nH]c3ccccc32)CC1,3.16µM*[single pt active],>57,-14.1%,17.8%
O=C(O)Cc1cc(Cl)ccc1O,-13.3%[5.75 µM],>57,-7.0%[8 µM],-4.9%[5.75 µM]
Cc1nn(C)c(C)c1S(=O)(=O)N1CCCC(C(=O)NC2CCCCCC2)C1 (stereo unspecified),3.98µM*[single pt active],>57,-16.9%,13.2%
CCSc1ccc2c(c1)N(CCCN1CCN(C)CC1)c1ccccc1S2,57.4%[12.8 µM],>57,14.9%[3.58 µM],-3.2%[12.8 µM]
COC(=O)c1ccc2c(=O)n(Cc3ccco3)c(SCC(=O)Nc3ccc(C)c(Cl)c3)nc2c1,12.6µM*,>57,-4.0%,-2.0%
CC1(C(=O)NC2CCCCCC2)CCC(=O)N1Cc1ccc2c(c1)OCO2 (stereo unspecified),40.9%,>57,-1.8%,2.7%
NCCC[C@@H](CC(=O)N[C@@H]1CCCC[C@H]1C(=O)N[C@H](CC(=O)N[C@@H](CCC(=O)O)CC(=O)O)Cc1c[nH]c2ccccc12)NC(=O)C[C@H](CO)NC(=O)[C@@H]1CNCC[C@H]1N,106.6%,>57,2.2%,-1.6%
CCN(CCNC(=O)C1CCCN(S(=O)(=O)c2cnc[nH]2)C1)c1ccccc1 (stereo unspecified),3.98µM*[single pt active],>57,-8.3%,13.3%
Cc1cccc(CN2CCC(CNC(=O)C3CCCN(S(=O)(=O)c4cnc[nH]4)C3)CC2)c1 (stereo unspecified),3.16µM*[single pt active],>57,-10.6%,12.4%
CCOC(=O)C(C)Sc1nnc(Cc2cc(=O)[nH]c(=O)[nH]2)n1-c1cccc(OC)c1 (stereo unspecified),3.98µM*[single pt active],>57,2.6%,10.4%
Cc1cc(=O)[nH]c(SCc2cc(=O)n3nc(C)sc3n2)n1,3.98µM*[single pt active],>57,0.6%,13.8%
SMILES,AmpC inh no det,SmPrx2 inh,LT uptake inh,AmpC det inh
COc1ccccc1S(=O)Cc1ccc(C(=O)NCc2ccccc2Cl)o1 (stereo unspecified),3.98µM*[single pt active],>57,?,12.2%
Cn1cccc1Cc1nnc(SCC(=O)NC2CCCC2)n1-c1ccc(F)cc1,3.98µM*[single pt active],>57,-24.4%,15.4%
CCCn1c(-c2ccc(F)cc2)nc2c(NCCCN(CC)CC)nc(C)nc21,22.0%,·,-7.6%,13.8%
CCCCN(C)CCCNC(=O)CC1Oc2ccccc2NC1=O (stereo unspecified),3.98µM*[single pt active],>57,1.0%,13.1%
CCCn1c(-c2ccc(F)cc2)nc2c(NCCCCN(C)C)nc(C)nc21,25.7%,·,-16.4%,17.1%
Cc1ccc(S(=O)(=O)Nc2ccc3nc(N)sc3c2)cc1,10µM*,>57,-20.9%,2.1%
CC(=O)Nc1cccc(NC(=O)CSc2nnnn2Cc2ccccc2)c1,-6.3%,>57,-12.0%,-1.4%
COc1cccc(-c2cc(C(=O)Nc3ccc(OC)c(OC)c3)no2)c1,31.7%,>57,-13.4%,-5.2%
O=C(Nc1nnc(N2CCCCCC2)s1)c1cc(-c2ccc(Br)cc2)on1,3.98µM*[single pt active],>57,-10.7%,11.2%
